ANO1 activ: mouse TMEM16A channel activation, primary screen; Q8BHY3; HEK293 TMEM16A/YFP-H148Q/I152L, iodide quench fluorescence; stronger effect = lower value; B-score at 10 µM; 340,000 compounds, 0.3% hits; AID 623877;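 active = fluorescence-ratio B-score plate-corrected deviation score at least 3 library SD below zero, with starting fluorescence score within 5 deviations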;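 note: channel opened by trigger with iodide after compound preincubation; score built on the fluorescence ratio of max minus min over baseline; more negative score means more quench and so TMEM16A activation or potentiation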
Kir21 block: inhibitors of mouse Kir2.1 inward-rectifier potassium channel. P35561. HEK293-Kir2.1, FluxOR thallium flux fluorescence; stronger effect = lower value. B-score at 10 µM. 310,000 compounds, 0.85% hits. AID 1672;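 active = fluorescence ratio B-score at or below minus 3 SD of library scores, with starting-brightness B-score within 2 SD, cut at about -4.2 in these data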;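 note: channel flux triggered by added potassium and thallium sulfate stimulus; B-score of peak minus minimum fluorescence over baseline after thallium stimulus; more negative B-score means stronger Kir2.1 block with less thallium influx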
GPR7 antagonist: blocks human GPR7 receptor signaling; P48145; GPR7-expressing cells, fluorescence antagonist assay; inhibition, % at 4.4 µM; 290,000 compounds, 1.1% hits; AID 1861; in the data active = inhibition above about 16%, passing the limit was not always enough;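 note: cells stimulated with the agonist NPW; 0% = agonist with vehicle and 100% = vehicle without agonist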
CHT block: human CHT choline transport inhibition. Q9GZV3. CHT-expressing cells, membrane potential dye, choline response; stronger effect = lower value. B-score at 10 µM. 310,000 compounds, 0.86% hits. AID 488975;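 active = B-score over 3 SD under the library average, and starting fluorescence ratio not unusually high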;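 note: choline stimulus applied at its EC90 after an EC20 pre-addition; B-score computed on integrated fluorescence ratio after choline addition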
Target sequence (Q9GZV3 whole entry, looked up): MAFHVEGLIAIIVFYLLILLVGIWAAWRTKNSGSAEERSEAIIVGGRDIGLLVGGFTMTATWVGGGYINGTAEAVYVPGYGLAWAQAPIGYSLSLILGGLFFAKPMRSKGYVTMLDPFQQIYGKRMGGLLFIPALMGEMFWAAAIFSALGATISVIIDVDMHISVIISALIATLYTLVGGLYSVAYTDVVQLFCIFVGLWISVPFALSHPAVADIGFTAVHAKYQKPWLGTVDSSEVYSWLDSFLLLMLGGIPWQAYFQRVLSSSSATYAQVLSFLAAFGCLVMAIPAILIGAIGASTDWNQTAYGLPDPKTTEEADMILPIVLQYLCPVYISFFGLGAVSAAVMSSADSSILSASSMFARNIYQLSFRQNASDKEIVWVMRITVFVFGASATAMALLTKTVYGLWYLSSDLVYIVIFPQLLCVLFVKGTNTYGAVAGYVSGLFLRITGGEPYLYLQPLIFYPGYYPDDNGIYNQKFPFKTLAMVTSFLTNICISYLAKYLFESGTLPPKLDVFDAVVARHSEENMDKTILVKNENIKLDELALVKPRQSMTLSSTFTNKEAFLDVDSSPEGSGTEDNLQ
TMEM16A inh: inhibitors of mouse TMEM16A calcium-activated chloride channel; Q8BHY3; HEK293 TMEM16A/YFP iodide influx fluorescence, ionomycin; normalized B-score (activity score, 25-100; higher = stronger inhibition) at 10 µM; 310,000 compounds, 1.2% hits; AID 588511;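 active = ratio plate-corrected score three or more library SD toward inhibition, starting fluorescence score within five deviations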;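 note: score derived from kinetic fluorescence span divided by baseline fluorescence per well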
CHT allo act: allosterically activates the human high affinity choline transporter | CHT-expressing cells, membrane potential dye, choline EC20; stronger effect = higher value; LV-AA mutant CHT in HEK293 cells | B-score at 10 µM | 310,000 compounds, 0.49% hits;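 active = initial fluorescence not abnormally high and integrated response B-score, plate-corrected, over 3 SD above library mean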
CHT inh conf: human CHT inhibition, confirmatory screen | shares compounds with CHT block | CHT-expressing cells, choline membrane potential dye; LV-to-AA substituted CHT, HEK293 cells | CHT activity remaining % of control (stronger effect = lower value), % at 10 µM | 2,400 compounds, 70% hits | AID 493221;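 active = choline transporter activity left, mean of duplicates at 10 µM, below buffer-only control mean minus 3 SD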;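 note: depolarization triggered by choline at its EC90 following an EC20 pre-addition; 0% = hemicholinium-3 full block and 100% = buffer-only control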
HEK293 MPD ctr: activity in parental HEK293 cells lacking CHT | shares compounds with CHT block | membrane potential dye, choline response; active = decrease or increase beyond buffer ±3SD | membrane potential ratio readout (active if shifted either direction beyond buffer ±3SD; no single direction) at 10 µM | 2,400 compounds, 4% hits | AID 493222;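 note: parental cells lack the transporter so any hit is non-specific; ratio is peak minus trough fluorescence over baseline after EC90 choline challenge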
CHT activ conf: human CHT activation, confirmatory screen; shares compounds with CHT allo act; CHT-expressing cells, membrane potential dye fluorescence (FDSS); % of choline EC20–EC90 response window; HEK293 expressing CHT LV-AA mutant; choline added at its EC20; activation, % at 10 µM; 2,500 compounds, 91% hits; AID 504833;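 active = primary screen active, with duplicate mean activation above negative control mean plus 3 SD, cut at about 11% in these data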
HEK293 MP dye: counter-screen for CHT activators: effect in parental HEK293 cells. shares compounds with CHT allo act. membrane potential dye fluorescence (FDSS); measured after EC20 choline addition. ratio readout change at 10 µM, hits read low. 2,500 compounds, 62% hits. AID 623908;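 active = duplicate-averaged ratio beyond 3 SD from buffer wells, up or down, though filed actives are nearly all decreases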
TMEM16A reconf: re-confirmation of mouse TMEM16A chloride channel inhibitors; shares compounds with TMEM16A inh; inhibition, % at 10 µM; 2,300 compounds, 39% hits; HEK293 TMEM16A/YFP-H148Q, iodide quench fluorescence; ionomycin added to raise cell calcium;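 active = mean duplicate percent inhibition, scaled so buffer wells are 0 and the reference blocker 100, over three buffer SD above buffer mean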
HEK293 Ca mobil: calcium mobilization counter-screen hit for TMEM16A inhibitor series. 2,300 compounds, 2% hits. TMEM16A/YFP HEK293, Fluo4 calcium mobilization. shares compounds with TMEM16A inh. AID 652231. calcium response (% of ionomycin), % at 10 µM;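 active = duplicate-averaged calcium signal over 20% of the ionomycin maximum, relative to buffer baseline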;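 note: each well's signal is peak minus trough fluorescence divided by its pre-addition baseline; 0% = buffer wells and 100% = ionomycin wells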
YFP-HEK293 quench: counter-screen for TMEM16A inhibitors: effect in parental YFP-HEK293 cells; shares compounds with TMEM16A inh; iodide YFP quench, ionomycin; YFP ratio F(max-min)/F0 at 10 µM; 2,300 tested, under 10 active; AID 652233;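 active = yellow fluorescent protein signal ratio exceeding the buffer control mean by over 5 SD of those controls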;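 note: ratio is mean of duplicate wells from kinetic YFP trace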
ClC-1 rat inh: rat ClC-1 inhibition, TMEM16A specificity screen; CHO ClC-1-YFP, iodide influx fluorescence quench; iodide control reads 0, buffer control 100; AID 652236; ratio percent, % at 10 µM; shares compounds with TMEM16A inh; 2,300 tested, under 10 active;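 active = duplicate-mean ratio percent above the mean of iodide-only control wells, which defines zero, plus 5 of their SD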;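 note: higher percent means stronger block of ClC-1 iodide influx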
* marks the source's active call; other numbers are inactive results; i = inactive; · = not tested or not shown. Only some compounds are listed: those with a hit (about 3.7% of all), similar ones and a draw of the others.

SMILES | ANO1 activ | Kir21 block | GPR7 antagonist | CHT block | TMEM16A inh | CHT allo act | CHT inh conf | HEK293 MPD ctr | others
COc1cccc(CN2CCNCC2)c1 | i | 0.89 | 6.5 | i | i | i | · | ·
Cc1ccccc1CCNCc1cc2cccc(C)c2[nH]c1=O | i | -2.67 | -5.1 | -8.67* | i | i | 17.6%* | i
COc1cc(C=C2C(=O)NC(=O)NC2=O)ccc1OS(=O)(=O)c1ccccc1[N+](=O)[O-] | i | -2.52 | -11.5 | -5.28* | i | i | 55.5%* | i
COc1ccc(-n2c(O)c(C=NCCN(C)C)c(=O)[nH]c2=O)cc1 | i | 0.48 | -1.0 | i | i | i | · | ·
C=CCCC1(C2=CCCCC2)C(=O)NC(=O)NC1=O | i | · | · | · | · | · | · | ·
Cc1ccc(-c2nc(N(C)C3CCN(C)CC3)c3ccccc3n2)cc1 | i | -2.67 | 11.4 | i | i | i | · | · | CHT activ conf=36.6*;HEK293 MP dye=-68.3*
N=c1c[n+](CC23CC4CC(CC(C4)C2)C3)[n-]o1 | i | -2.49 | -12.6 | -5.61* | i | i | 37.1%* | i
CCCCCn1c(NC(=O)c2ccco2)c(C(=O)OCC)c2nc3ccccc3nc21 | i | -1.33 | -3.2 | -5.6* | i | i | i | i
COC(=O)C1=CO[C@@H](C)[C@H]2CN3CC[C@]4(C(=O)Nc5ccccc54)[C@@H]3C[C@H]12 | i | 0.54 | · | i | i | i | · | ·
CN1CCN(C(=O)O[C@H]2c3nccnc3C(=O)N2c2ccc(Cl)cn2)CC1 | i | 0.18 | -14.4 | i | i | 6.87* | · | · | CHT activ conf=83.8*;HEK293 MP dye=-44.3*
Oc1ccc(CC2CC3CCN2CC3)cc1O (configuration not stated) | i | 0.73 | -9.1 | -16.1* | i | i | 12.5%* | i
CCOc1cc(C=C2C(=O)NC(=O)NC2=O)ccc1OS(=O)(=O)c1ccccc1 | i | -5.54* | -4.0 | -7.29* | i | i | 36.1%* | i
CN(C)c1cccc2c(C#N)ccc(N(C)C)c12 | i | 1.47 | 10.5 | i | i | 7.77* | · | · | CHT activ conf=66.2*;HEK293 MP dye=-69.5*
O=C1CN(C(=O)COC(=O)Cc2ccccc2)c2ccccc2N1 | i | 0.78 | -9.5 | i | i | i | · | ·
C/C(=N\N=C(N)N)c1ccccc1 | i | 0 | -12.5 | -9.9* | i | i | 17.9%* | i
COc1cccc(C2CC3C(=O)C=CC2N3Cc2ccccc2)c1 (configuration not stated) | i | -3.02 | -4.1 | -5.33* | i | i | -58.9%* | -39.8*
CCNCCNc1ccc([N+](=O)[O-])c2cccnc12 | i | -0.25 | -4.2 | i | i | 6.31* | · | · | CHT activ conf=26.9*;HEK293 MP dye=-65.8*
O=C(O)C1(c2ccc(Cl)cc2)CCC1 | i | -1.58 | -12.8 | i | i | i | · | ·
O=C(OC1CC2CCC(N2)C1C(=O)O)c1ccccc1 (configuration not stated) | i | · | · | · | · | · | · | ·
CN(C)C(=O)Oc1ccc(OC(=O)c2ccccc2)cc1 | i | -1.6 | 9.6 | i | i | i | · | ·
CCOP(=O)(OCC)C(O)c1ccc(N(C)C)cc1 (configuration not stated) | i | 0.22 | -1.9 | i | i | i | · | ·
O=C1NC(=O)C(=Cc2coc3ccc(O)cc3c2=O)C(=O)N1 | i | -0.8 | -12.6 | -6.31* | i | i | 60.5%* | i
Oc1ccc(C[C@H]2NCCc3cc(O)c(O)cc32)cc1O | i | -0.51 | 7.2 | -6.47* | i | i | 27.7%* | i
COc1ccccc1CCNCc1ccc(OC)c(OC)c1OC | i | -1.22 | 0.7 | i | i | i | · | ·
CN1CCC(N(C)c2ncnc3ccc(Br)cc23)CC1 | i | · | -10.7 | · | · | · | · | ·
SMILES | ANO1 activ | Kir21 block | GPR7 antagonist | CHT block | TMEM16A inh | CHT allo act | CHT inh conf | HEK293 MPD ctr | others
CC1CCC/C=C/C2CC(O)CC2C(O)/C=C/C(=O)O1 (configuration not stated) | i | -1.51 | -12.8 | -6.56* | i | i | 45.5%* | i
CC1CCCCN1Cc1c[nH]c2ccccc12 (configuration not stated) | i | -0.33 | 10.9 | -5.68* | i | i | i | i
Cc1ccc(N)c(C(=O)c2ccc(Br)cc2)c1 | i | -0.89 | -8.4 | -5.11* | 100* | i | i | i | TMEM16A reconf=i;HEK293 Ca mobil=i;YFP-HEK293 quench=-1.21;ClC-1 rat inh=-7.0
CSc1ccc(CN2CCN(C(=O)Cc3ccccc3)CC2)cc1 | i | 1.88 | · | i | i | i | · | ·
COc1cccc(CNCCc2c[nH]c3ccccc23)c1OC | i | -2 | -1.7 | i | i | i | · | ·
CCCOC(=O)c1ccc(-[n+]2c(-c3ccccc3)cc(-c3ccccc3)cc2-c2ccccc2)cc1 | -5.74* | -11.4* | · | i | 100* | 9.3* | · | · | CHT activ conf=17.7*;HEK293 MP dye=i
COc1ccc(CN2C(=O)NC(=O)/C(=C/c3ccc([N+](=O)[O-])o3)C2=O)cc1 | · | · | -16.0 | · | · | · | · | ·
CCOc1ccc(C=C2C(=O)NC(=S)NC2=O)cc1OCC | i | · | · | · | · | · | · | ·

Screens (PubChem)
